The nature of test [1]: antimalarial activity against Dd2 strain (AID 2302;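 active means growth inhibition above 50% at the single 2 µM test dose, taken to imply half-maximal potency below 2 µM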;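 further: 0% = DMSO untreated growth and 100% = chloroquine plus artemisinin killed control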). The note with it: P. falciparum Dd2 in RBCs, LDH growth readout, 72 h; at 2 µM; active compounds read high.
A short description of test [2]: human hepatoma cell viability loss – ATP luminescence, cytotoxicity control for P. falciparum antimalarial project, primary screen (AID 2303;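 active means inhibition above 50%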;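 further: 0% = DMSO wells and 100% = digitonin-killed cells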). The following applies: HepG2 viability, 24-48 h, at 10 µM, active compounds read high.
The target of test [3] is L-lactate dehydrogenase (Plasmodium falciparum (isolate CDC / Honduras)) (UniProt Q27743). As to the kind of experiment: PfLDH activity inhibition – cell lysate, 3D7 strain, counter-screen for P. falciparum growth inhibition project (AID 2304).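 Further: 0% = vehicle and 100% = reference inhibitor.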 The following applies: P. falciparum 3D7 crude extract, LDH APAD/NBT absorbance; at 2 µM; active compounds read high.
Test [4] in a line: inhibition of 3D7 malaria parasite growth – strain 3D7 (AID 2306).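 Further: 0% = DMSO wells and 100% = chloroquine plus artemisinin control wells.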 The note with it: P. falciparum 3D7 erythrocytic growth, LDH absorbance, 72 h; at 2 µM; active compounds read high.
Test [5] addresses Calcium-dependent protein kinase 1 (Plasmodium falciparum (isolate 3D7)) (UniProt P62344). As to the kind of experiment: PfCDPK1 kinase inhibitors, biochemical, TCAMS library (AID 1159585; cut-off not given, nearly all actives have IC50 up to about 0.98 µM;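 further: inhibitors leave more ATP so luminescence rises with inhibition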). The note with it: recombinant PfCDPK1, Kinase-Glo ATP depletion luminescence.
The target of test [6] is Plasmodium falciparum protein kinase 6 (PK6, PF3D7_1337100) (UniProt Q8IDW1). In words: PfPK6 kinase inhibitors, biochemical, TCAMS library (AID 1159586). The note with it: recombinant PfPK6, Kinase-Glo ATP depletion luminescence.
In test [7] the target is Protein kinase 7 (PK7), Plasmodium falciparum 3D7 (PF3D7_0213400) (UniProt Q7YTF7). As to the kind of experiment: inhibition of Plasmodium PK7 catalytic activity – biochemical, TCAMS antimalarial set, Kinase-Glo luminescence (AID 1159587). The following applies: recombinant PfPK7, Kinase-Glo ATP depletion luminescence.
The target in test [8] is Calcium-dependent protein kinase 4 (Plasmodium falciparum (isolate 3D7)) (UniProt Q8IBS5). In words: PfCDPK4 kinase inhibitors, biochemical, TCAMS library (AID 1159588; cut-off not given, nearly all actives have IC50 up to about 0.91 µM). The following applies: recombinant PfCDPK4, Kinase-Glo ATP depletion luminescence. A general note: In Kinase-Glo more light means more ATP remaining.

Structures are written as SMILES. Values without a mark were called inactive. For some assays here: Entries with a potency or affinity are not part of this list. Calls of active or inactive are those of the source. Unless noted, how the calls were made is not given here.

Calcium-dependent protein kinase 1 (Plasmodium falciparum (isolate 3D7)), sequence (P62344 whole entry, looked up): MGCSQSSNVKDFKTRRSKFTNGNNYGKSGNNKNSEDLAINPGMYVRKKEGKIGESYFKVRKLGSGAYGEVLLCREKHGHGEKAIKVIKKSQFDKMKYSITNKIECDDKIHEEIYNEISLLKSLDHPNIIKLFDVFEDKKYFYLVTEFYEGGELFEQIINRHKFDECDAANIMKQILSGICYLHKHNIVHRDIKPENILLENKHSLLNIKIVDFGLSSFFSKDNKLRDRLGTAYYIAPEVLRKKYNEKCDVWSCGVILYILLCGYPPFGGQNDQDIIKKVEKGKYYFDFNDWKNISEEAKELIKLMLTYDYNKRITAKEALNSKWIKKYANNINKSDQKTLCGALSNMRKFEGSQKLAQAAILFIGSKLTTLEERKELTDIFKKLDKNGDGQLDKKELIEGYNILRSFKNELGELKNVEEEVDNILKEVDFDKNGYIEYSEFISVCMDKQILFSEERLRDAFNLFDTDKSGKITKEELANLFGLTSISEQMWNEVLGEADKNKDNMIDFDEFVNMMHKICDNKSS
Plasmodium falciparum protein kinase 6 (PK6, PF3D7_1337100), sequence (Q8IDW1 1-305): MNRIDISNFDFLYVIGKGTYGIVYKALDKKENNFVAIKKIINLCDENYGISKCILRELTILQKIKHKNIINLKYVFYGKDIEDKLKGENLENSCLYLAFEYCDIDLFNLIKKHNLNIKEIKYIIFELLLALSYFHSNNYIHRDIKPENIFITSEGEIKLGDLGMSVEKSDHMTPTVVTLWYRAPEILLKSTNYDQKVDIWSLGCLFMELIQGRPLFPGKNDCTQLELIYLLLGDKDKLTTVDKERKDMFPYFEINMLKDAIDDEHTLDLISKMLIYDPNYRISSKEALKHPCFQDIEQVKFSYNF
Protein kinase 7 (PK7), Plasmodium falciparum 3D7 (PF3D7_0213400), sequence (Q7YTF7 1-343): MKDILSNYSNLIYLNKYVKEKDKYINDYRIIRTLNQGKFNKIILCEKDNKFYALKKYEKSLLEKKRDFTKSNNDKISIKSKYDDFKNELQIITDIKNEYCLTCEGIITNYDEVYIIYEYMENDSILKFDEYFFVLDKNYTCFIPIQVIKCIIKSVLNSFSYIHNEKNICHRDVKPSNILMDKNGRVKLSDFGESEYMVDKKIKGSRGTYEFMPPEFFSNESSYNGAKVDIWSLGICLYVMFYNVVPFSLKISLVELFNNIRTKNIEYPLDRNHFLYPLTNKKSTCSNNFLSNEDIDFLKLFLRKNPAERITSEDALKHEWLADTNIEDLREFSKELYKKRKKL
L-lactate dehydrogenase (Plasmodium falciparum (isolate CDC / Honduras)), sequence (Q27743 whole entry, looked up): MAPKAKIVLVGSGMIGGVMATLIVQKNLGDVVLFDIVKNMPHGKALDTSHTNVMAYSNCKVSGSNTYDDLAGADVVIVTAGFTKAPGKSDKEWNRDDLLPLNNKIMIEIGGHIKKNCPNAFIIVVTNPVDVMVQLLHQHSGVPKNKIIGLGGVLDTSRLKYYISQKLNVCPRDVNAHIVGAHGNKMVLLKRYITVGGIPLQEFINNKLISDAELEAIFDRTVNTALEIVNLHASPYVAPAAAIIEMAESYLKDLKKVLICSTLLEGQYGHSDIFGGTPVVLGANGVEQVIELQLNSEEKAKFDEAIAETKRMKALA
Calcium-dependent protein kinase 4 (Plasmodium falciparum (isolate 3D7)), sequence (Q8IBS5 whole entry, looked up): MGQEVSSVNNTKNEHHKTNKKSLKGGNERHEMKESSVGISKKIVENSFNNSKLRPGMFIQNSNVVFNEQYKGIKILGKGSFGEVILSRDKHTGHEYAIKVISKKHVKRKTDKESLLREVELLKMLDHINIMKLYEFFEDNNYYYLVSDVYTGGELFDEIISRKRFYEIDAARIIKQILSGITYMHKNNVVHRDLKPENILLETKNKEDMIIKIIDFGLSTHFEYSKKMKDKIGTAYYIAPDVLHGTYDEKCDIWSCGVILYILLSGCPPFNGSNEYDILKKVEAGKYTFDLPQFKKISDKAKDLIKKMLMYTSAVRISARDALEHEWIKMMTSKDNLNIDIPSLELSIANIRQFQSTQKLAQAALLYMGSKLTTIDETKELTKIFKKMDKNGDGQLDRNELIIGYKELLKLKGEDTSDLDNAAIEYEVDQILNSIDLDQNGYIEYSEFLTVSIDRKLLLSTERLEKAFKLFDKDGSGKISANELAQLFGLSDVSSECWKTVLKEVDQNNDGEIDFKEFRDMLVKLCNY

As usually defined, the inhibition is the drop in the measured response relative to a control, in per cent. As to `CCN1CCN(c2cc(C)c3cc(NC(=O)c4cccc(C(F)(F)F)c4)ccc3n2)CC1`, the results for the growth inhibition in test [1] and in test [4] were 85% (active) and 101% (active), respectively. Further, the inhibition in test [2] is 24%; in test [3], 0%. Also, the result in test [5], in test [6], in test [7] and in test [8] was inactive.

Turning to `Cc1ccc(C2CC(c3cccs3)=NN2C(=O)c2ccc(Br)o2)cc1` (configuration not stated), the results for the growth inhibition in test [1] and in test [4] were 69% (active) and 99% (active), respectively. The inhibition in test [2] is 11%; in test [3], 0%. Also, the outcome in test [5], in test [6], in test [7] and in test [8] was inactive.

Turning to `CN(C)CCOc1ccc(-c2cc(-c3ccncc3)c(-c3ccc(Cl)c(O)c3)[nH]2)cc1`, the growth inhibition in test [1] is 100% (active); in test [4], 98% (active). Moreover, the inhibition in test [2] was 25%; in test [3], -2%. Moreover, the result in test [5], in test [6], in test [7] and in test [8] was inactive.

As to `COc1ccc(CNCc2ccc(-c3ccc(-c4nc5c(C)cccc5[nH]4)cc3)cc2)cc1`, the growth inhibition was 97% (active) in test [1] and 101% (active) in test [4]. Moreover, the results for the inhibition in test [2] and in test [3] were 53% (active) and 2%, respectively. The outcome in test [5], in test [6], in test [7] and in test [8] was inactive.

For the molecule `Cc1ccc(C)c(NC(=O)Nc2ccc(C)c(-c3ccc(C(=O)Nc4ccncc4)cc3)c2)c1`, the results for the growth inhibition in test [1] and in test [4] were 59% (active) and 98% (active), respectively. The inhibition in test [2] was 46%; in test [3] it was -3%. Besides, the outcome in test [5], in test [6], in test [7] and in test [8] was inactive.

As for `O=c1cc(NCCCNC2CCc3ccc(Cl)cc32)[nH]c2ccccc12` (configuration not stated), the growth inhibition in test [1] was 39%; in test [4] it was 92% (active). Further, the inhibition in test [2] is -2%; in test [3] it was 3%. In addition, the result in test [5], in test [6], in test [7] and in test [8] was inactive.

Regarding `O=C(NC1CCC(CCN2Cc3ccc(Br)cc3C2)CC1)c1cccc(-c2cccnc2)c1` (configuration not stated), the growth inhibition in test [1] is 73% (active); in test [4] it was 99% (active). In addition, the inhibition in test [2] was 14%; in test [3], 5%. Besides, the outcome in test [5], in test [6], in test [7] and in test [8] was inactive.

For the molecule `O=C(Nc1ccc(Oc2ccccc2)cc1)N(CCN1CCCC1)Cc1ccc(-c2ccc(CN3CCNCC3)cc2)cc1`, the growth inhibition is 90% (active) in test [1] and 88% (active) in test [4]. Besides, the figures for the inhibition in test [2] and in test [3] were 48% and -2%, respectively. For the same molecule, the result in test [5], in test [6], in test [7] and in test [8] was inactive.

For the molecule `N#Cc1ccc(N2CCN(Cc3ccc(-c4ccc(-c5nc6ccc(C(F)(F)F)cc6[nH]5)s4)cc3)CC2)nc1`, the growth inhibition was 73% (active) in test [1] and 100% (active) in test [4]. For the same molecule, the inhibition in test [2] is 13%; in test [3] it was 4%. The result in test [5], in test [6], in test [7] and in test [8] was inactive.

In the case of `Cc1c(C)n(C2CCCCC2)c2ncnc(OC3CCN(CC(=O)NC4CC4)CC3)c12`, the growth inhibition was 72% (active) in test [1] and 94% (active) in test [4]. The results for the inhibition in test [2] and in test [3] were 21% and -2%, respectively. Also, the outcome in test [5], in test [6], in test [7] and in test [8] was inactive.

Take `O=C(NCC1CCN(CCN2CCc3ccc4c(c3C2)OCO4)CC1)c1ccc(-c2ccc(C(F)(F)F)cc2)cc1`: the figures for the growth inhibition in test [1] and in test [4] were 34% and 93% (active), respectively. Moreover, the inhibition in test [2] is 66% (active); in test [3], -5%. The result in test [5], in test [6], in test [7] and in test [8] was inactive.

Take `COC(=O)c1ccc2nc(-c3ccc(C(=O)NC4CCN(Cc5ccccc5)CC4)s3)[nH]c2c1`: the growth inhibition in test [1] is 71% (active); in test [4], 99% (active). Further, the results for the inhibition in test [2] and in test [3] were -7% and -4%, respectively. Besides, the result in test [5], in test [6], in test [7] and in test [8] was inactive.

Consider `O=C(/C=C/c1ccc(Cl)c(Cl)c1)N1CCN(C(=O)Nc2ccc(C(F)(F)F)cc2)CC1`, for which the values for the growth inhibition in test [1] and in test [4] were 101% (active) and 98% (active), respectively. For the same molecule, the values for the inhibition in test [2] and in test [3] were 47% and 4%, respectively. Moreover, the result in test [5], in test [6], in test [7] and in test [8] was inactive.

`Cc1cccc2[nH]c(-c3ccc(-c4cccc(NC(=O)Nc5ccc(Cl)c(Cl)c5)c4)s3)nc12`: the growth inhibition is 36% in test [1] and 101% (active) in test [4]. In addition, the inhibition in test [2] is 46%; in test [3], -1%. For the same molecule, the outcome in test [5], in test [6], in test [7] and in test [8] was inactive.

Regarding `O=C(Nc1ccccc1)Nc1ccc(-n2ccc(C(F)(F)F)n2)cc1`, the growth inhibition in test [1] is 85% (active); in test [4], 95% (active). Besides, the inhibition was 15% in test [2] and -5% in test [3]. The outcome in test [5], in test [6], in test [7] and in test [8] was inactive.

`Cc1ccc(Nc2nc(C)cc(NC3CC3)n2)cc1`: the growth inhibition is 15% in test [1] and 97% (active) in test [4]. Also, the inhibition in test [2] is -4%; in test [3], 5%. Moreover, the outcome in test [5], in test [6], in test [7] and in test [8] was inactive.

`CCCCc1ccc(-c2nc(NC(=O)Nc3nc(-c4ccccc4)[nH]c3C(=O)OCC)c(C(=O)OCC)[nH]2)cc1`: the growth inhibition in test [1] was 26%; in test [4], 95% (active). Moreover, the inhibition is 0% in test [2] and -4% in test [3]. Moreover, the outcome in test [5], in test [6], in test [7] and in test [8] was inactive.

Regarding `Cc1ccc(Cc2cnc(NCCSCc3ccc(CN(C)C)s3)[nH]c2=O)cn1`, the growth inhibition was -5% in test [1] and 95% (active) in test [4]. In addition, the inhibition was 3% in test [2] and 0% in test [3]. Moreover, the outcome in test [5], in test [6], in test [7] and in test [8] was inactive.

With `Cc1nnsc1C(=O)Nc1cccc(-c2ccc(-c3nc4ccc(F)cc4[nH]3)s2)c1`, the growth inhibition in test [1] is 22%; in test [4], 89% (active). Also, the inhibition was 62% (active) in test [2] and 4% in test [3]. For the same molecule, the result in test [5], in test [6], in test [7] and in test [8] was inactive.

These data come from PubChem BioAssay.
